Data as given in the supplement of paper PMC10105736.
Unmarked numbers belong to inactive results.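 How the source made its calls: active = MAPPIT score above the 99th percentile of random reference set scores in the same batch; inactive = at or below it.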

Experiments:
Assay in all cases: MAPPIT interaction score (arbitrary units); higher = stronger binary interaction signal, active = hit call of the paper
Drat = settings: MAPPIT configuration: N-N; pair source set: RRS
Dpit47 = settings: pair source set: RRS
Vps51 = settings: MAPPIT configuration: N-N; pair source set: Curagen_high_conf
Dpm3 = settings: MAPPIT configuration: N-C; pair source set: screen_3
EMC2B = settings: MAPPIT configuration: N-C; pair source set: Lit-BM-16
Eglp4 = settings: MAPPIT configuration: N-C; pair source set: screen_3
Faf2 = settings: MAPPIT configuration: N-C; pair source set: screen_4
RIC-3 = settings: MAPPIT configuration: N-C; pair source set: screen_4
E(z) = settings: pair source set: Lit-BM-16
Doc1 = settings: MAPPIT configuration: N-C; pair source set: screen_3
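Further: HEK293T cells with Epo stimulation, STAT-responsive firefly luciferase reporter, fold induction versus unstimulated cells divided by the larger fold induction of two negative controls lacking either bait or prey.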

B1: Obp84a (protein)
chain: MYSALVRACAVIAFLILSPNCARALQDHAKDNGDIFIINYDSFDGDVDDISTTTSAPREADYVDFDEVNRNCNASFITSMTNVLQFNNTGDLPDDKDKVTSMCYFHCFFEKSGLMTDYKLNTDLVRKYVWPATGDSVEACEAEGKDETNACMRGYAIVKCVFTRALTDARNKPTV
- MAPPIT interaction score (Drat): 0.229

B2: Os-C (protein)
chain: MGFHMGRQLLLSGFLLVMLQMVTQTQARPQDVITVAGEETEVVIKREGDDDGDDDDSSSEETVEDSEESRRRRREVNTDNTPSARAVIPGEQVVPILLEAILPSVDAAGDRFARSVQFLKNLTPGSELFAVEKNE
- MAPPIT interaction score (Dpit47; MAPPIT configuration: N-C): 1.62
- MAPPIT interaction score (Dpit47; MAPPIT configuration: N-N): 0.00721
- MAPPIT interaction score (Vps51): -0.071

B3: BomBc1 (protein)
chain: MKCLILSFAIFVVLASQATAGNVIIGGVCQDCSPPVAENVVVGGQSYRTGRPGQGTVYINSPGAYLGALDGPIRRTGAGGGGGGGAQYPDGYSGRLPGGTYLHNKDCVGCSISGGGD
- MAPPIT interaction score (Dpm3): 0.481

B4: EMC8-9 (protein)
chain: MCDYKVSERAYAKLIFHAAKYPHQAVNGLLLAEKTSKGSQVEIVDAIPLFHQCLYVTPMAEVALMLIDAHAEREGLVIAGYYAAPENFYDNQVDKTPAAKIADKIQENFKNACFVVVDNKLMTLQHDRAAIQVFNCPGDSGARWSKAKFTLSQASDTLEGVSLLLKRGAMRDLVDFDNHLDNPDKNWTNDFLNQPLNDLQKLY
- MAPPIT interaction score (EMC2B): -4.28

B5: Membrin (protein)
chain: MESLYHQTNNVVKDIERDFQRLSQLSAQESLDVENGIQLKITQANANCDRLDVLLYKVPPSQRQSSKLRVDQLKYDLRHLQTSLQTARERRQRRMQEISEREQLLNHRFTANSAQPEETRLQLDYELQHHTQLGNAHRGVDDMIASGSGILESLISQRMTLGGAHKRIQAIGSTLGLSNHTMKLIERRLVEDRRIFIGGVVVTLLIIALIIYFLVL
- MAPPIT interaction score (Eglp4): 0.261
- MAPPIT interaction score (Faf2): 2.2
- MAPPIT interaction score (RIC-3): -0.382

B6: Pcl (protein)
chain: MMNNHFHLQHDHPPQNVAHPFMQQPSTAVPSAPPATYGYLAQPAGQQPQWMTTTYQILPPSVGPATVAKRYYATTGPQTTHPTHPSTIQITNSFAQQSTPPKQQAATSCSPFKANNIRIISTAPSVYSLNKPPQEAHSTYAPVQSYYLPSGGGQTAGQINLLAASGTGKQLQPPPLVPVTNSTSPPSTVVLDRINICINNHYTETPTSLSSSLTTAQQPSPIIPAIQHKAILPLIDSSTADSSSCSSSSVSSSSYSGTATTSAAVVIVDEPDSTTTTPQTPPTTPEAMSSPGKSSPSPPLLATQSLLKGVNSMKPSFKTVEAAPPTPPTPPSPPPPPPAPPVAAPSPAVTYALQEDVFIKCNDGRFYLGTIIDQTSDQYLIRFDDQSEQWCEPDKLRKLGGGSSITAGGGGASTTESTNTSPSGPMCVACKRSDIEDVVEICERCGRGYHRGCTVEIVTGSGIWSCKRCAKPMKMQQPVSHKITKPAGICRQLPYHADKLSWDEKHRVNEEQIYCYCGKPGKFDHNMLQCCKCRNWFHTQCMQNFKKKLLRGDMFFVFCCTVCNNGIEFVRRMQIEWVDVLHIALYNLRKHQHQKYHHLLNDIWPFILEQRHQLPICEKWRTLPETALMERLKQTLKDYSDRFVCGREFKRAPAFYALRHSGPPHIPKVFLEPHEELSDELLEKRFKLMLMPEEPDEGANELPKRVPKDVYEFNTDEDDPVETSEDEIPIKQIIEKAKKQAAQKADKHDELPLKPDLADDNANDGDPGKLPAPIPPLLDANSSRKRKAFRLSKRYDNSRNHCDLSSDENSSSSRGTSSLDLIIPPPVNFLGRNNPFLMATPKKASQGRSISVGTGVGVNGIINSIFKLKGTSKEQPRMVRTIKRRLSAKDITIGPNQEVRRRRTRRLTTAIEVISTTTINPIPSHYLPIYAKDLQPPAPPMGKPTHGRLLRQRPQKQSPSQSRRNSTSSTATSSSSNGIGAPGHSMLDLKQSVNKYFGGAMNRIDAGEPFAIRAKRRMGNGQVQYLVEWGGDTATTAIGLLGN
- MAPPIT interaction score (E(z); MAPPIT configuration: N-C): 0.709
- MAPPIT interaction score (E(z); MAPPIT configuration: N-N): 3.05 (active)

B7: MED19 (protein)
chain: MMSNYGNMMDSPKSSPHGGGRSPVVARQDSSGTLKTTISLGKTPTIIHTGPFYSMKEPPAKAELTGDKDLMTEYGLHHTLTKFKEKKFKESLASFLQNIPGINDLITHPVENSTLRSVIEKPPIGGKELLPLTPVQLAGFRLHPGPLPEQYRTTYVTPARKHKNKHKKQKHKDGVTTGQESTLLDSAGLETYEKKHKKQKRHEDDKERKKRKKEKKRKKKNQSPEPGVGLLPGGASLGGAAGVMGATSLGSLGGGPGGPGLSSLSASMGPGVVGNMNSFSSSMQMQQQQQMPMQQQQMSSGGLLGSVLGTSGGPGGGGGGGGGGGGGVGGSLLMSQF
- MAPPIT interaction score (Doc1): -0.0798
